In publication PMC4552634, “A New Set of Chemical Starting Points with Plasmodium falciparum Transmission-Blocking Potential for Antimalarial Drug Discovery” (PLoS ONE, 2015):
Among all 13,000 compounds or so, about 3,200 (25%) showed an effect of 50% or more. Some of the results follow.

Test system: P. falciparum stage V gametocytes
Parameters: BacTiter-Glo ATP luminescence viability of purified stage V gametocytes in 384-well plates, per cent inhibition versus DMSO
Settings: 48 h, 5 µM; inhibitor

SMILES | % Inhibition [%]
CC(NCCc1cccc(Cl)c1)C(O)c1ccc(OCCCCCCOc2ccc(C(O)C(C)NCCc3cccc(Cl)c3)cc2)cc1 (stereo not drawn) [TCMDC-139334] | 98.69
O=C(/C=C/c1c(Cl)cccc1Cl)NC1CCC(CN2C3CCC2CC(c2c[nH]c4ccccc24)C3)CC1 (stereo not drawn) [TCMDC-140103] | 74.61
O=C(Nc1ccccc1)N(Cc1ccc(-c2cccc(CNCc3ccc4c(c3)OCO4)c2)cc1)C1CCN(Cc2ccccc2)CC1 [TCMDC-140603] | 101.1
O=S(=O)(NCCN1CCCC1)c1cccc(-c2ccc(CNCc3ccccc3)cc2)c1 [TCMDC-132240] | 108.6
CCc1ccc(NC(=O)c2ccc(CN3CCCN(Cc4cccc(Cl)c4)CC3)cc2)cc1 [TCMDC-136438] | -4.503
N#Cc1ccc(N(CCOc2ccc(Cl)c(Cl)c2)Cc2ccccc2C(F)(F)F)cc1C(F)(F)F [TCMDC-132795] | -20.83
COc1ccc2nc(C)cc(Nc3ccc(Oc4ccc5ccccc5c4Cl)c(Cl)c3)c2c1 [TCMDC-124244] | 45.95
CC(C)[C@H](NC(=O)c1ccc(O)c(-c2ccc(Cl)c(Cl)c2)c1)C(=O)NCCN1CCCCC1 [TCMDC-140858] | 1.563
Cn1cnc2c(SCc3ccccc3OCc3ccccc3)ncnc21 [TCMDC-136495] | -28.48
Cc1nc(-c2cccc(C(=O)Nc3cnc4ccccc4c3)c2)no1 [TCMDC-135810] | 8.288
C=CCOC(=O)N1CCC(CNCc2cccc(-c3cccc(-c4nc5cccc(C)c5[nH]4)c3)c2)C1.O=C(O)C(F)(F)F (stereo not drawn) [TCMDC-133038] | -20.08
O=C(Cc1cc(=O)oc2cc(O)ccc12)N1CCC(CN2CCC(c3c[nH]c4ccccc34)CC2)CC1 [TCMDC-139881] | 9.393
COc1ccc(NC(=O)Nc2ccc(-c3ccc(-c4nc5ccccc5[nH]4)cc3)cc2)cc1 [TCMDC-133248] | -24.62
O=C(Cc1cccc(OCCCN(Cc2cccc(C(F)(F)F)c2Cl)CC(c2ccccc2)c2ccccc2)c1)NCc1ccco1 [TCMDC-141563] | 90.42
FC(F)(F)c1ccc(CSc2ccc3nnc(-c4ccccn4)n3n2)cc1 [TCMDC-125344] | 51.34
COc1ccc(CCNC(=O)c2cc3c(=O)n4cccc(C)c4nc3n(C)c2=N)cc1 [TCMDC-125129] | 30.65
CN(C)CCC=C1c2ccccc2Sc2c(O)cc(Cl)cc21 [TCMDC-123466] | -77.93
COc1cccc(OC)c1CN1CCC(N(C)CCCCCCCCN2CCC(OC(=O)Nc3ccccc3-c3ccccc3)CC2)CC1 [TCMDC-134684] | 106.8
CCOC(=O)N/N=C/[C@H](CCc1ccccc1)NC(=O)[C@H](CC(C)C)NC(=O)c1cc2cccc(OC)c2o1 [TCMDC-135928] | 10.67
CCNc1cc(C(=O)N[C@@H](Cc2ccccc2)[C@H](O)CNCc2cccc(OC)c2)c(OC)c(N2CCCCS2(=O)=O)c1 [TCMDC-134673] | -8.62
Cc1cccc2nc(-c3ccc(-c4ccc(CN5CCC(CO)CC5)cc4)s3)[nH]c12.O=C(O)C(F)(F)F [TCMDC-133128] | -12.48

SMILES | % Inhibition [%]
COc1cccc(CN2CCC(C(=O)Nc3ccc(-c4nc5ccccc5[nH]4)cc3)CC2)c1 [TCMDC-124615] | -54.81
COC(=O)c1cc2cccc(NC[C@@H](C)NC[C@H](O)c3cccc(Cl)c3)c2[nH]1 [TCMDC-137770] | 45
CC(C)C1=NCc2ccc([N+](=O)[O-])cc2C(=O)N1 [TCMDC-131785] | -3.925
CCN1CCN(Cc2ccc(NC(=O)c3cc4ccc5cccnc5c4[nH]3)cc2)CC1 [TCMDC-125281] | 19.87
COc1ccc2nccc([C@@H](O)CN3CCC(NC(=O)/C=C/c4ccc5[nH]c(=O)ccc5c4)CC3)c2c1 [TCMDC-141032] | -20.87
COc1ccc(-c2ccc(NC(=O)c3cccc(F)c3)cc2)cc1CNC(C)C [TCMDC-132529] | -9.819
COc1cccc(C=Cc2nc(=O)c3ccccc3o2)c1OC [TCMDC-124577] | 34.84
CC(C)(C)c1ccc(CN2CCCCC(NC(=O)c3cc(-c4ccccc4Cl)cs3)C2)cc1 (stereo not drawn) [TCMDC-134467] | -60.63
Cc1cc(N2CCCN(C)CC2)nc(Nc2ccc(Cl)cc2)n1 [TCMDC-137009] | 14.59
O=C(NCC(CCN1CCC(c2c[nH]c3ccccc23)CC1)c1ccccc1)Nc1ccc(Cl)c(Cl)c1 (stereo not drawn) [TCMDC-139626] | 1.901
COc1ccc2cc(C(C)NC3CCN(c4cccc(NC(=O)c5ccncc5)c4)CC3)ccc2c1 (stereo not drawn) [TCMDC-124668] | -18.92
COc1ccc(CN2CCC(Oc3cccc(NC(=O)c4ccc(C(F)(F)F)cc4)c3)CC2)cc1 [TCMDC-133735] | -21.77
O=C(NCC1CCN(Cc2ccc3c(c2)OCCO3)C1)c1cc(-c2ccccc2F)cs1.O=C(O)C(F)(F)F (stereo not drawn) [TCMDC-134459] | 14.42
CC1=C(C(=O)Nc2cc3cn[nH]c3cc2F)C(c2ccc(Cl)c(NS(C)(=O)=O)c2)CC(=O)N1 (stereo not drawn) [TCMDC-136204] | 27.6
CCc1c(C(=O)NC2CCC(N3CCC(c4ccccc4C)CC3)CC2)[nH]c2ccc(Br)cc12 (stereo not drawn) [TCMDC-133530] | -72.63
CCCCCCCN1CC[C@@H](CCCc2ccnc3ccc(OCCCCNC(N)=O)cc23)[C@@H](CC)C1 [TCMDC-139835] | 110.9
COc1ccc2nc3cc(Cl)ccc3c(Nc3ccc(O)c(CN4CC5CCC(CC5)C4)c3)c2c1.Cl [TCMDC-142013] | -78.53
O=C(CCNc1ccnc(NCC2CCCCC2)n1)Nc1ccccc1 [TCMDC-134707] | 16.22
O=C(NC1CCN(CCN2CCC(c3ccccc3C(F)(F)F)CC2)CC1)c1ccc(-c2ccc(Cl)cc2)cc1 [TCMDC-138809] | -39.81
COc1c(C=NNc2nc(Nc3ccccc3)nc(Nc3ccccc3)n2)ccc(Br)c1O [TCMDC-125800] | 79.97
Cc1cc(N)nc2ccc(-c3ccc(CCN)cc3)cc12 [TCMDC-137786] | 103.4
